Here are results for 65 molecules from ChEMBL document CHEMBL4513216, “Probing the Open Global Health Chemical Diversity Library for Multistage-Active Starting Points for Next-Generation Antimalarials” (ACS Infect Dis, 2020).

About 2,700 (4%) of roughly 68,000 compounds showed an effect of 50% or more. Shown is part of a subset that was picked to be rich in strong results.

This test concerns Plasmodium berghei. Briefly: Screen against P. berghei liver stage (PbLuc), transformed with Luciferase, at 2uM. The format is functional, HepG2. As to conditions: tested at 2 uM.
For the molecule `CCC(CC)c1nnc(NC(=O)N2CCC(C(N)=O)CC2)s1`, the INHIBITION stood at 23.45%. Regarding `CCC(CO)N(Cc1ccc(C(=O)O)cc1)Cc1ccsc1` (stereo not given), the INHIBITION is reported as 2.17%.

`CCc1ccc(C(=O)N2C[C@@H]3COC[C@@H](C(=O)NC)[C@@H]3C2)cc1`: the INHIBITION is -10.98%. With `Cc1nc(CN2CCOCC23CCN(c2ccc(C#N)cc2)CC3)cs1` the figure was -30.38%; with `COc1cc(N2C[C@@H]3COC[C@]3(COc3ccc(C#N)cn3)C2)ncn1`, -15.95%.

`CCN1CC2(CC1=O)CN(C(C)=O)CCN(S(=O)(=O)CC)C2` (stereo not given): the INHIBITION is on record as -161.57%. With `CCOCCN1CCN(CC(=O)N2CCCC2)CC1CC` (stereo not given) the figure was -9.17%; with `CCC(C(=O)NCC1=CCCN(C)C1)c1ccccc1` (stereo not given), -52.88%; with `Fc1ccccc1CN1CCCN(c2ccc3cc[nH]c3n2)CC1`, -1.87%.

For `CCc1noc(CNc2ccc(C(=O)N3CCCC3)cc2C)n1`, the INHIBITION turned out to be 24.15%. Next, `CN(Cc1csc(-c2cccs2)n1)Cc1cccnc1N`: 27.47%. With `CN1CCc2[nH]cnc2C12CCN(C(=O)CCc1cccs1)CC2` the figure was 46.51%; with `Cc1nc(CNC(=O)Nc2ccc(N(C)C)nc2)sc1C`, 74.34%.

Consider `CC(=O)Nc1ccc(CN2CCOC2=O)cc1`, for which the INHIBITION was 55.66%. With `OC1(CNc2ccc(Br)cn2)CCOCC1` the figure was -58.79%.

Take `O=C(c1cccnc1Oc1ccc(Cl)cc1)N1CC[C@@H](O)C1`: the INHIBITION was 18.2%. With `CCSCCNC(=O)Nc1cc(C(=O)N2CCOCC2)ccc1Cl` the figure was -0.24%; with `OC(CN1CCN(CCOCC(F)(F)F)CC1)c1ccccc1` (stereo not given), 25.35%. With `COc1ccccc1C(C)CC(=O)N1CCCS1(=O)=O` (stereo not given), the INHIBITION turned out to be -29.82%. Next, `Cn1c(CNc2c(F)cccc2-n2cccn2)cc(=O)n(C)c1=O`: 32.14%; `CCN1CC2(CCOCC2)c2cc(NS(=O)(=O)CC)ccc21`: 16.33%. Consider `CCc1ccc(C2CC(=O)Nc3c2c(=O)n(C)c2ncnn32)cc1` (stereo not given), for which the INHIBITION is reported as 56.21%.

Turning to `O=C1CCCN1CCN1CCC(c2ccn[nH]2)CC1`, the INHIBITION is recorded as 33.26%. Regarding `CN(C)C(=O)N1CCn2c(Cn3cccn3)cnc2C1`, the INHIBITION is 25.4%.

For the molecule `COc1c(CNCC(O)c2ccccc2F)c(C(C)C)nn1C` (stereo not given), the INHIBITION stood at -72.31%. With `Cc1ccc(C(C)NC(=O)N2CCCN(CC(F)F)CC2)s1` (stereo not given) the figure was 9.27%. Next, `CCC(C)N1C(=O)c2ccc(C(=O)NCCc3c[nH]cn3)cc2C1=O` (stereo not given): 35.09%; `c1csc(-c2nc(CN3CCOC(Cn4cncn4)C3)co2)c1` (stereo not given): 71.48%; `Cc1ncsc1CN1C[C@@H]2CC[C@H]1CN(Cc1ccccc1)C2`: 15.68%. With `CCc1nc(CN2CCCN(c3ncnc4sccc34)CC2)no1` the figure was 37.75%; with `Cc1cncc(Oc2ccc(CN)cc2)n1`, 32.31%. For the molecule `CN(CCCNc1cc(N2CCCC2CO)ncn1)S(C)(=O)=O` (stereo not given), the INHIBITION is 22.75%. As to `O=C(NCCc1ccncc1)c1ccc(N2CCOCC2)cc1`, the INHIBITION is reported as 68.9%. Next, `Cc1ccc(CN2CCC3(CCCN3S(C)(=O)=O)CC2)s1`: -26.46%. With `Cc1cccc2c1cnn2CCCNC(=O)c1cnn(C)c1` the figure was 2.66%.

For `CC[C@@H]1N(Cc2ccco2)CCC[C@]12CCC(=O)N2C`, the INHIBITION worked out at 53.46%. Next, `Cc1nc(NC(=O)c2ccc(-n3ncc(C#N)c3N)cc2)sc1C`: 78.98%; `O=C(COC1CCCCC1)Nc1ccn(CCc2ccncc2)n1`: 13.99%; `O=S(=O)(c1ccc(F)cc1)n1cc(Cl)cn1`: -0.9%.

Consider `O=C(c1ccc[nH]1)N1CCc2onc(COc3cccnc3)c2C1`, for which the INHIBITION is -39.67%. As to `Cc1cnn(CC2CCCN2Cc2coc(-c3ccc(F)cc3)n2)c1` (stereo not given), the INHIBITION is given as 7.8%.

In the case of `COCCN1CCO[C@H]2CN(C(=O)c3cccs3)C[C@H]21`, the INHIBITION worked out at 13.26%. Regarding `O=C(N[C@@H]1CC[C@@H](N2CCCC2)[C@@H]1O)c1cc2ccccc2[nH]1`, the INHIBITION came to 51.88%.

With `Cc1ccc(N(CC(=O)N2CCCCC2)C(=O)C2CCCO2)cc1` (stereo not given), the INHIBITION was determined as -82.35%. `CC[C@@H](Cn1ncc2ccccc2c1=O)NC(=O)c1cnccn1`: the INHIBITION is on record as -10.89%. Consider `COc1ccc(C)cc1CN1CCOC(Cn2nc(C)nc2C)C1` (stereo not given), for which the INHIBITION was determined as 60.09%.

`Cc1ccc(CN(C(=O)NCC2CCCO2)C2CC2)o1` (stereo not given): the INHIBITION was 57.85%. With `O=C(CCn1ncc2ccccc21)N1CCCC(Cc2cccnc2)C1` (stereo not given) the figure was 20.44%; with `Cn1cnc(S(=O)(=O)N2CC3(CCN(c4ccccc4)C3)C2)c1`, 15.42%.

`Cc1ncc2c(n1)CN(CC(=O)Nc1c(C)nn(C)c1C)CC2`: the INHIBITION is listed as 64.16%. Consider `CC(CNC(=O)N1CCN(c2ncccn2)CC1)Cc1cccs1` (stereo not given), for which the INHIBITION is 5.82%. Next, `CC(=O)N1CC[C@H]2OCC[C@@]2(C(=O)NCCc2ccccn2)C1`: 7.55%. Consider `COc1cc(C)c(C(C)NC(=O)Nc2nnc(C)s2)cc1OC` (stereo not given), for which the INHIBITION is reported as 39.48%.

`COc1ccccc1N1CCN(C(=O)c2ccnc(N(C)C)c2)CC1`: the INHIBITION is listed as 56.78%. Next, `CN(C)S(=O)(=O)c1ccc(-c2nc(C#N)c(NC(C)(C)C)o2)o1`: 1.3%.

Regarding `Cc1nc2ccccc2nc1CN1CCCC1c1c(C)nn(C)c1C` (stereo not given), the INHIBITION is 28.51%. Turning to `Cc1cnc(C(=O)N2CC[C@H]3C[C@@H](c4nc(C)cs4)O[C@@H]3C2)cn1`, the INHIBITION is on record as 5.85%.

Consider `COc1cc2c(cc1-c1nc3c(cnn3C(C)C(C)C)[nH]1)OCO2` (stereo not given), for which the INHIBITION turned out to be 7.67%. Next, `CCN(Cc1ccccc1)C(=O)CN1CCOC(Cn2cncn2)C1` (stereo not given): 32.41%; `CCN(CC)S(=O)(=O)c1csc(C(=O)N2CCC(C(N)=O)CC2)c1`: 14.27%; `COCCN1CC[C@H]2CN(c3cc(OC)ncn3)C[C@@H]2C1=O`: -25.53%. With `NC(=O)NCC(=O)N1CCCC(c2nccn2Cc2ccncc2)C1` (stereo not given) the figure was 16.1%. In the case of `Cc1noc(C)c1CNS(=O)(=O)N(C)Cc1ccccc1Br`, the INHIBITION amounted to -45.67%. With `O=C(CN1CCNC1=O)NCc1ccc2sccc2c1` the figure was -18.57%; with `CN(CC(=O)Nc1ccc(Br)cn1)C(=O)C(C)(C)C`, 8.42%.
